Experimental findings from PubChem BioAssay (Tox21) are described below.

Records with an inconclusive call do not appear. Unmarked numbers belong to inactive results. Active and inactive are the calls of the source. Calls follow the shape of the dose curve; as a rule, active = well fitted cell-killing curve with a large enough effect in the repeat runs; inconclusive = weak or mixed curves, or effect the other way; inactive = flat fitted curve, though single readings scatter.
% is scaled to controls: 0 for no effect and ±100 for the full control effect; potency is read from the fitted curve at half-maximal effect.

A short description of the test: qHTS assay to identify small molecule antagonists of the constitutive androstane receptor (CAR) signaling pathway - cell viability counter screen (AID 1224837). Also: nearly all actives have a fitted effect of over 45% in size. The note with it: HepG2-CYP2B6-hCAR viability, CellTiter-Fluor, 23 h, co-treated with 50 nM CITCO; series mostly up to 92.4 µM; activity change, negative = cytotoxicity: at the top concentration. The text has this: National Center for Advancing Translational Sciences [NCATS]
NIH Chemical Genomics Center [NCGC]
U.S. Environmental Protection Agency [EPA]
National Institutes of Environmental Health Sciences [NIEHS]
National Toxicology Program [NTP]
U.S. Food and Drug Administration [FDA]
The constitutive androstane receptor (CAR) is a nuclear receptor which regulates multiple drug metabolizing enzymes (DMEs) and transporters. Activating CAR will generally increase the transcription and subsequent translation of CYP2B6 and CYP3A4. These two DMEs represent about 50% of the drug metabolizing potential in the body. When CAR is deactivated, the metabolizing potential in the body will decrease, subsequently increasing the toxicity in the body or lowering the therapeutic potential of a pro-drug. Recently, there have also been studies performed indicating CARs role in energy metabolism and cancer therapy. Therefore, inhibiting CARs activity could have a potential effect on diabetes and cancer. Identifying environmental toxins and compounds which modulate CAR, through the use of the Tox21 10K compound collection, will be an important step in determining the toxicity and potential therapeutic effects these factors will have on the human body. To differentiate true CAR antagonists from cytotoxic substances, the assay is multiplexed with a cell viability assay.
Tox21 Assay Protocol Summary:
A double-stable (hCAR and CYP2B6-2.2kb) transfected cell line, derived from human hepatoma (HepG2) cells, was utilized for the duration of the quantitative high-throughput screens. The HepG2-CYP2B6-hCAR cells were dispensed at 2500 cells/4 uL/well in 1536-well white solid bottom plates using a Multidrop Combi. After the assay plates were incubated at 37 C/5% CO2 for 4 hrs, 23 nL of compounds at 15 concentrations (from 5-48 columns) or positive control (from 1 to 4 columns) were transferred to the assay plates using a Pintool station. One uL of CITCO (final concentration = 50 nM) was added, using a Flying Reagent Dispenser, inside each well. After a 23 hr incubation period at 37 C/5% CO2, 1 uL of CellTiter-Fluor reagent was added into each well of the assay plates using a Flying Reagent Dispenser. The fluorescence intensity in the plates was then measured using a ViewLux plate reader.
(In general: Quantitative high-throughput screening tests each substance at several concentrations.)
As for `O=c1[nH]ncc2ccccc12`, the “activity change, negative = cytotoxicity” value is 4.73%. `CC1CC(C)C(=O)C1=O` (stereo not given): the “activity change, negative = cytotoxicity” value is 1.13%. Same read-out and setting: in the case of `OC(CCN1CCCC1)(c1ccccc1)C1CCCCC1` (stereo not given) it was -24.8% [at 42.5 µM]. The same measure, in the same setting: the result for `CCCCCCCCN` reads 4.05%.

Turning to `c1ccc2sc(SN(C3CCCCC3)C3CCCCC3)nc2c1`, the “activity change, negative = cytotoxicity” value is -1.4%.

Turning to `O=C1CCCCCCCCCCOCCCCO1`, the “activity change, negative = cytotoxicity” value was 3.6%. On the same count and under the same terms, the result for `CCCCCCC(C)(C)C(=O)O` reads 5.72%; that for `Brc1cc(Br)c(Oc2cc(Br)c(Br)cc2Br)cc1Br`, 2.56% [at 42.5 µM]; that for `CC(=O)c1ccc([N+](=O)[O-])cc1`, 1.08%.

For `Cc1[nH]cnc1CN1CCc2c(c3ccccc3n2C)C1=O`, the “activity change, negative = cytotoxicity” value is -6.44% [at 42.5 µM]. On the same count and under the same terms, the result for `CC(=O)OCC[N+](C)(C)C` reads 2.21% [at 42.5 µM]; that for `CCC1NC(=O)c2cc(S(N)(=O)=O)c(Cl)cc2N1` (stereo not given), 2.67% [at 42.5 µM]; that for `COC(=O)CCS`, -3.15%. As for `CC1=C(CC=O)C(C)(C)CCC1`, the “activity change, negative = cytotoxicity” value is -11.7%. `O=C1Cc2ccccc2N1c1c(Cl)cccc1Cl`: the “activity change, negative = cytotoxicity” value is -12.5%. For the compound `CCCCCCCCCCCCCCN(CCO)CCO`, the Potency was 61.1 µM (active). Still for that read-out and setting: the result for `O=c1c(O)c(-c2ccc(O)cc2)oc2cc(O)cc(O)c12` reads “inactive”. `CCCCCCCCCCC(=O)O`: the “activity change, negative = cytotoxicity” value is 1.96%. In the case of `C=Cc1ccc(S(=O)(=O)O)cc1`, the “activity change, negative = cytotoxicity” value is 5.51%.

As for `CCN(CC)CCNC(=O)COc1ccc(OC)cc1`, the “activity change, negative = cytotoxicity” value is 6.84% [at 42.5 µM]. Still for that read-out and setting: in the case of `Cc1cc(O)c(C)c(C)c1O` it was 1.74% [at 42.5 µM]. Same read-out and setting: the result for `C=C/C(C)=C/C/C=C(\C)CCC=C(C)C` reads 2.17%. As to `CCCCCCCC/C=C\CCCCCCCCCCCC(=O)O`, the “activity change, negative = cytotoxicity” value is -0.0267%. Still for that read-out and setting: the result for `NCCNCCO` reads 2.51%; that for `Cc1ccc2c(Br)cc(Br)c(O)c2n1`, 0.489% [at 42.5 µM]; that for `CC1(C)[C@@H](OC(=O)CCC(=O)O)CC[C@]2(C)[C@H]3C(=O)C=C4[C@@H]5C[C@@](C)(C(=O)O)CC[C@]5(C)CC[C@@]4(C)[C@]3(C)CC[C@@H]12`, -0.577% [at 42.5 µM]. As to `CC(C)(c1ccccc1)c1ccccc1`, the “activity change, negative = cytotoxicity” value is 2.68%. As for `c1cc(N(CC2CO2)CC2CO2)ccc1Cc1ccc(N(CC2CO2)CC2CO2)cc1` (stereo not given), the Potency is 54.5 µM (active). The same measure, in the same setting: the result for `CC(=O)Oc1ccc([N+](=O)[O-])cc1CCl` reads 30.6 µM (active). As to `C=C(C)C(=O)OCCOCCOC(=O)C(=C)C`, the “activity change, negative = cytotoxicity” value was 0.743%. Still for that read-out and setting: in the case of `CC(C)=CCC1C(=O)N(c2ccccc2)N(c2ccccc2)C1=O` it was -7.5% [at 42.5 µM]; in that of `CN1C(=O)c2ccccc2C1=O`, -1.17%; in that of `C/C=C\C/C=C/CCCCCCCCOC(C)=O`, -2.25%. Consider `O=C1NC(=O)c2cc([N+](=O)[O-])ccc21`, for which the “activity change, negative = cytotoxicity” value was -4.72%. Still for that read-out and setting: in the case of `CC[N+](CC)(CCNC(=O)C(=O)NCC[N+](CC)(CC)Cc1ccccc1Cl)Cc1ccccc1Cl` it was 1.19% [at 42.5 µM]. In the case of `c1ccc(C[n+]2cccc3ccccc32)cc1`, the “activity change, negative = cytotoxicity” value is -7.21%.

In the case of `COc1ccccc1N1CCN(CCCCNC(=O)c2ccc(-c3ccc(C(C)=O)cc3)cc2)CC1`, the “activity change, negative = cytotoxicity” value is -0.981% [at 42.5 µM]. Consider `CC(C)=CCC/C(C)=C/CC/C(C)=C/C(=O)OCC(=O)[C@@]1(O)CC[C@H]2[C@@H]3CCC4=CC(=O)C=C[C@]4(C)[C@H]3[C@@H](O)C[C@@]21C`, for which the “activity change, negative = cytotoxicity” value was -23.8% [at 42.5 µM]. Still for that read-out and setting: the result for `C[C@@H](O)[C@H]1C(=O)N2C(C(=O)O)=C([C@H]3CCCO3)S[C@H]12` reads 0.609% [at 42.5 µM]; that for `O=C1c2ccccc2C(=O)C1c1nc2ccccc2c(Br)c1O`, 2.03%.
